Records with an inconclusive call do not appear. Unmarked numbers belong to inactive results. Activity calls are given as the source filed them. Calls follow the shape of the full dose curve.
Assay: Cell Viability - SK-N-SH (AID 435);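 also: compound exposure lasted 40 h at 37 °C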
Details: SK-N-SH neuroblastoma cell viability qHTS
Description: NIH Chemical Genomics Center [NCGC]
NIH Molecular Libraries Screening Centers Network [MLSCN]
National Institutes of Environmental Health Sciences [NIEHS]
National Toxicology Program [NTP]
We have developed a 1536-well cell-based assay for quantitative high throughput screening (qHTS) against a number of cell lines to determine in vitro cytotoxicity of small molecules. This particular assay uses the SK-N-SH cell line which is derived from human neuroblastoma.
NCGC Assay Protocol Summary:
The CellTiter-Glo luminescent cell viability assay (Promega) is a homogeneous method to measure the number of viable cells in culture. The end point readout of this assay is based on quantitation of intracellular ATP, an indicator of metabolic activity, using the luciferase reaction. Luciferase catalyzes the oxidation of beetle Luciferin to oxyluciferin and light in the presence of ATP. The luminescent signal is proportional to amount of ATP present.
Using the CellTiter-Glo luminescent cell viability assay, the amount of cellular ATP was measured in the SK-N-SH cell line with complete culture medium following compound treatment for 40 hours. The assay was performed in opaque white Kalypsys 1536-well plates. In the screen, tamoxifen and doxorubicin were used as positive controls. Library compounds were measured for their ability to cause acute toxicity in the cell line, as reflected by a decrease in intracellular ATP levels, in a concentration-dependent manner. Data were normalized to the controls for basal activity (DMSO only) and 100% inhibition (100 uM tamoxifen). AC50 values were determined from concentration-response data modeled with the standard Hill equation.
qHTS protocol fo CellTiter Glo SK-N-SH cellular assay
[Step] [Parameter] [Value] [Description]
1. Reagent; 5 uL; 1500 SK-N-SH cells/well
2. Time; 5 hr; 37 °C incubation
4. Controls; 23 nL; Tamoxifen 0.34 uM to 100 uM & Doxorubicin 0.02 nM to 100 uM
5. Time; 40 hr; 37 °C incubation
6. Reagent; 5 uL; CellTiter Glo reagent
7. Time; 20 min; Room Temperature
8. Detection; Luminescence; Viewlux plate reader
Keywords: cell viability, cytotoxicity, SK-N-SH cell line, luminescence, NTPHTS, NTPHTS_NCGC, NIEHS, EPA, DSSTox, MLSMR, MLSCN, NIH Roadmap, qHTS, NCGC
Potency is read from the fitted curve at half-maximal effect.

Structure (SMILES)	Potency
Cc1cc(CC(=O)O)n(C)c1C(=O)c1ccc(Cl)cc1	> 92 µM
NC(=O)N/N=C/c1ccc([N+](=O)[O-])o1	> 92 µM
CC12CCC(CC1)C(C)(C)O2	> 92 µM
C[C@]12C[C@H](O)[C@H]3[C@@H](CCC4=CC(=O)CC[C@@]43C)[C@@H]1CC[C@@H]2C(=O)CO	> 92 µM
Nc1ccc(S(=O)(=O)Nc2nccs2)cc1	> 92 µM
CCCCCCCCCCCCOS(=O)(=O)O	> 92 µM
COc1ccccc1O	> 92 µM
Cc1c(O)cccc1C(=O)N[C@@H](CSc1ccccc1)[C@H](O)CN1C[C@H]2CCCC[C@H]2C[C@H]1C(=O)NC(C)(C)C	24.5 µM (active)
Cc1cc2nc3c(=O)[nH]c(=O)nc-3n(C[C@H](O)[C@H](O)[C@H](O)CO)c2cc1C	> 92 µM
NCCNCCNCCN	> 92 µM
[Cl][In]([Cl])[Cl]	> 92 µM
NC(=O)c1ncn([C@@H]2O[C@H](CO)[C@@H](O)[C@H]2O)n1	> 92 µM
O=C1c2c(O)cccc2Cc2cccc(O)c21	> 92 µM
CCCCOC(=O)c1ccc(O)cc1	> 92 µM
CC1(C)[C@@H]2CC[C@@]1(C)C(=O)C2	> 92 µM
O=C1O[C@H]([C@@H](O)CO)C(O)=C1O	> 92 µM
NCCNCCNCCNCCN	> 92 µM
